Measurements published in the supplement of paper PMC13380429.

Tests used:
[1] = test system: Vero E6 infected with SARS-CoV-2; experiment: morphology score (similarity to uninfected cells); higher = more like uninfected cells; conditions: 24 h
[2] = test system: Vero E6 infected with SARS-CoV-2; experiment: SARS-CoV-2 infection rate relative to infected DMSO; higher = more infection, active = 60 or less; conditions: 24 h

| SMILES | morphology score [1] | SARS-CoV-2 infection rate [2] |
| --- | --- | --- |
| CC(O)(C(=O)Nc1ccc(S(=O)(=O)c2ccccc2)cc1)C(F)(F)F (stereo not drawn) (10 µM) | 0.347 | 78% (inactive) |
| CCOc1ccc(-n2c([C@@H](C)N(Cc3cccnc3)C(=O)Cc3ccc(OC(F)(F)F)cc3)nc3ncccc3c2=O)cc1 (racemic) (10 µM) | 0.181 | 98.8% (inactive) |
| CCCCOc1c(C(=O)c2c(F)cc(C)cc2F)c[nH]c2nncc1-2 (10 µM) | 0.383 | 104% (inactive) |
| COc1cccc2cc(-c3nc([C@H]4CC[C@H](C(=O)O)CC4)n4ncnc(N)c34)[nH]c12 (0.833333 µM) | 0.174 | 112% (inactive) |
| O=C(O)c1cc2occc2[nH]1 (10 µM) | -0.103 | 109% (inactive) |
| CCCCCCCC/C=C\CCCCCCCC(=O)NCCO [oleoylethanolamide] (10 µM) | 0.0636 | 102% (inactive) |
| O=C(O)c1cc(O)c2ccc(Cl)cc2n1 [7-chlorokynurenic-acid] (10 µM) | 0.0315 | 110% (inactive) |
| COc1ccc(O)c(C(C)(C)C)c1.COc1ccc(O)cc1C(C)(C)C [butylated-hydroxyanisole] (10 µM) | -0.127 | 116% (inactive) |
| CC(Oc1ccc(O)cc1)(P(=O)(O)O)P(=O)(O)O (10 µM) | 0.0418 | 107% (inactive) |
| COc1ccc(Cl)cc1NC(=O)Nc1cc(C)nc2ccccc12 (10 µM) | 0.148 | 96.5% (inactive) |
| C=CCN1CCCC1CNC(=O)c1cc2nn[nH]c2cc1OC (stereo not drawn) [alizapride] (10 µM) | -0.124 | 121% (inactive) |
| Nc1ncnc2nc(-c3ccc(N4CCOCC4)nc3)cc(-c3cccc(Br)c3)c12 (10 µM) | 0.0544 | 108% (inactive) |
| NCC1(CC(=O)O)CCCCC1 [gabapentin] (10 µM) | -0.108 | 109% (inactive) |
| c1ccc2nc(C3=NCCN3)cnc2c1 (10 µM) | 0.177 | 93% (inactive) |
| NCCNC(=O)c1ccc(Cl)cn1 [lazabemide] (10 µM) | 0.0341 | 106% (inactive) |
| COc1cc(Br)c(S(=O)(=O)Nc2ccc(Cl)c(O[C@@H]3CCN(C)C3)c2)cc1OC (10 µM) | -0.105 | 102% (inactive) |
| CCOc1nc2c(N)ncnc2n1CC (10 µM) | 0.236 | 88% (inactive) |
| CN(C)C(=O)Oc1ccc[n+](C)c1 [mestinon] (10 µM) | 0.0902 | 121% (inactive) |
| CC1(C)CC(=O)c2c(C(F)(F)F)nn(-c3ccc(C(N)=O)c(N[C@H]4CC[C@H](OC(=O)CN)CC4)c3)c2C1 (10 µM) | 0.127 | 108% (inactive) |
| CCCSc1nc(N[C@@H]2C[C@H]2c2ccc(F)c(F)c2)c2nnn([C@@H]3C[C@H](OCCO)[C@@H](O)[C@H]3O)c2n1 [ticagrelor] (10 µM) | -0.0229 | 104% (inactive) |
| CN[C@@H]1[C@@H](O)[C@@H](O[C@@H]2[C@@H](O)[C@H](O[C@H]3OC(CN)=CC[C@H]3N)[C@@H](N)C[C@H]2N)OC[C@]1(C)O [Sisomicin (sulfate)] (10 µM) | 0.222 | 102% (inactive) |
| O=C(NCc1ccc(F)cc1)N1CCN2C(=O)OC(c3ccccc3)(c3ccccc3)[C@@H]2C1 (racemic) (10 µM) | 0.069 | 97% (inactive) |
| C/C(=N\NC(=N)N)c1cc(NC(=O)CCCCCCCCC(=O)Nc2cc(/C(C)=N/NC(=N)N)cc(/C(C)=N/NC(=N)N)c2)cc(/C(C)=N/NC(=N)N)c1 [semapimod] (0.833333 µM) | -0.352 | 115% (inactive) |
| C[C@H]1O[C@@H](O[C@H]2CC[C@@]3(C)[C@H](CC[C@@H]4[C@@H]3C[C@@H](O)[C@]3(C)[C@@H](C5=CC(=O)OC5)CC[C@]43O)C2)C[C@H](O)[C@@H]1O[C@H]1C[C@H](O)[C@H](O[C@H]2C[C@H](O)[C@H](O[C@@H]3O[C@H](CO)[C@@H](O)[C@H](O)[C@H]3O)[C@@H](C)O2)[C@@H](C)O1 [deslanoside] (0.833333 µM) | -0.123 | 114% (inactive) |
| C/C(O)=C(\C#N)C(=O)Nc1cc(Br)ccc1Br (10 µM) | 0.00477 | 105% (inactive) |
| NC(=O)N1c2ccccc2CC(O)c2ccccc21 (stereo not drawn) [licarbazepine] (10 µM) | 0.188 | 97% (inactive) |
| CC(=O)OCC(CCn1cnc2cnc(N)nc21)COC(C)=O [famciclovir] (10 µM) | 0.139 | 102% (inactive) |
| CCCn1c(=O)[nH]c2nc(-c3ccc(S(=O)(=O)O)cc3)[nH]c2c1=O (10 µM) | 0.179 | 105% (inactive) |
| c1ccc(-c2n[nH]cc2-c2ccnc3ccccc23)nc1 (10 µM) | -0.0555 | 114% (inactive) |
